From PubChem BioAssay (NCI) come the findings set out here.

Structures are written as SMILES. Compounds without any hit were thinned out: in the full panel of roughly 79,000, 15% have a hit. Values without a mark were called inactive. The source made the active and inactive calls. Cut-off read from the data, not from the text of the source: active = growth inhibition above about 70%; inactive = the rest.

Experiment [1] in a line: NCI Yeast Anticancer Drug Screen. Data for the rad50 strain (AID 155).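 Note: 0% = growth of vehicle-only cultures of the same strain.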 To be noted: S. cerevisiae rad50 strain growth inhibition, hits give high values. The essentials: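 Compounds were tested on a yeast strain with an engineered DNA damage repair alteration; the reported value is growth inhibition normalised to vehicle treatment.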
A short description of experiment [2]: NCI Yeast Anticancer Drug Screen. Data for the mec2-1 strain (AID 157). To be noted: S. cerevisiae mec2-1 strain, hits give high values. The essentials:
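Readout is yeast growth inhibition, normalised to vehicle-treated controls, in the mec2-1 strain exposed to compound.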

A short description of experiment [3]: NCI Yeast Anticancer Drug Screen. Data for the sgs1 mgt1 strain (AID 161).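 Note: 0% = growth of cultures given vehicle only.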 The following applies: S. cerevisiae sgs1 mgt1 strain, hits give high values. The method in brief:
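Yeast cells carrying a defined DNA-repair defect were exposed to test compounds. Growth inhibition was measured relative to vehicle-treated controls.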

A short description of experiment [4]: NCI Yeast Anticancer Drug Screen. Data for the cln2 rad14 strain (AID 165).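 Note: 0% = growth equal to vehicle treated cultures.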 The following applies: S. cerevisiae cln2 rad14 strain, hits give high values. The essentials: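 Relative to vehicle controls, growth inhibition of compound-treated cln2 rad14 yeast was recorded.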
Experiment [5] is described as follows: NCI Yeast Anticancer Drug Screen. Data for the bub3 strain (AID 167). The following applies: S. cerevisiae bub3 mutant strain, hits give high values. The method in brief:
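Growth of a checkpoint-deficient yeast mutant is measured after compound exposure. Values represent inhibition relative to vehicle.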

A short description of experiment [6]: NCI Yeast Anticancer Drug Screen. Data for the mlh1 rad18 strain (AID 175). The following applies: S. cerevisiae mlh1 rad18 strain growth inhibition, hits give high values. The method in brief:
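Test agents were incubated with a yeast strain of defined genotype (DNA damage repair defect). Inhibition of growth was derived by comparison with vehicle-exposed cultures.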

[7] abbreviates: at 5.0 µM (retest, dose inferred, filed as 0.5).
[8] abbreviates: at 50.0 µM (retest, dose inferred, filed as 5.0).

`CCC(CO)Nc1nc2cc(Br)ccc2c2ccc(Br)cc12` (stereo not given): the growth inhibition was 36% in experiment [1] (setting [7]); 92% (active) in experiment [1] (setting [8]); 92.6% (active) in experiment [1] (at 50.0 µM); 10% in experiment [2] (setting [7]); 96% (active) in experiment [2] (setting [8]); 95.5% (active) in experiment [2] (at 50.0 µM). Moreover, the growth inhibition is 62% in experiment [3] (setting [7]); 93% (active) in experiment [3] (setting [8]); 96.2% (active) in experiment [3] (at 50.0 µM); 8% in experiment [4] (setting [7]); 93% (active) in experiment [4] (setting [8]); 93.8% (active) in experiment [4] (at 50.0 µM). Besides, the growth inhibition in experiment [5] (setting [7]) was 47%; in experiment [5] (setting [8]), 94% (active); in experiment [5] (at 50.0 µM) it was 91.9% (active); in experiment [6] (setting [7]), 18%; in experiment [6] (setting [8]) it was 93% (active); in experiment [6] (at 50.0 µM), 95.8% (active).

`Cc1ccc(N2C(N)=C(C#N)C(C#N)(C#N)C2c2ccccc2)cc1` (stereo not given): the growth inhibition in experiment [1] (setting [7]) is 22%; in experiment [1] (setting [8]) it was 70% (active); in experiment [1] (at 50.0 µM) it was 31.1%; in experiment [2] (setting [7]) it was 26%; in experiment [2] (setting [8]) it was 82% (active); in experiment [2] (at 50.0 µM), 38.1%. For the same compound, the growth inhibition was 20% in experiment [3] (setting [7]); 51% in experiment [3] (setting [8]); 55% in experiment [3] (at 50.0 µM); 14% in experiment [4] (setting [7]); 41% in experiment [4] (setting [8]); 24.4% in experiment [4] (at 50.0 µM). The growth inhibition in experiment [5] (setting [7]) is 25%; in experiment [5] (setting [8]) it was 50%; in experiment [5] (at 50.0 µM), 64.7%; in experiment [6] (setting [7]) it was 25%; in experiment [6] (setting [8]) it was 88% (active); in experiment [6] (at 50.0 µM) it was 90.5% (active).

Take `c1ccc([P+](c2ccccc2)(c2ccccc2)C2c3ccccc3-c3ccccc32)cc1`: the growth inhibition was 68% in experiment [1] (setting [7]); 98% (active) in experiment [1] (setting [8]); 91.2% (active) in experiment [1] (at 50.0 µM); 55% in experiment [2] (setting [7]); 98% (active) in experiment [2] (setting [8]); 92.8% (active) in experiment [2] (at 50.0 µM). Moreover, the growth inhibition in experiment [3] (setting [7]) is 86% (active); in experiment [3] (setting [8]), 99% (active); in experiment [3] (at 50.0 µM) it was 89.5% (active); in experiment [4] (setting [7]), 31%; in experiment [4] (setting [8]) it was 97% (active); in experiment [4] (at 50.0 µM), 88.5% (active). In addition, the growth inhibition in experiment [5] (setting [7]) is 57%; in experiment [5] (setting [8]) it was 99% (active); in experiment [5] (at 50.0 µM), 86.5% (active); in experiment [6] (setting [7]) it was 69%; in experiment [6] (setting [8]), 98% (active); in experiment [6] (at 50.0 µM), 86.2% (active).

In the case of `O=C(O)c1ccccc1-c1c2cc(I)c(=O)c(I)c-2oc2c(I)c(O)c(I)cc12`, the growth inhibition in experiment [1] (setting [7]) was 20%; in experiment [1] (setting [8]), 98% (active); in experiment [1] (at 50.0 µM), 98.9% (active); in experiment [2] (setting [7]), 15%; in experiment [2] (setting [8]), 99% (active); in experiment [2] (at 50.0 µM) it was 99.5% (active). The growth inhibition in experiment [3] (setting [7]) is 12%; in experiment [3] (setting [8]) it was 97% (active); in experiment [3] (at 50.0 µM), 99.2% (active); in experiment [4] (setting [7]) it was 5%; in experiment [4] (setting [8]) it was 98% (active); in experiment [4] (at 50.0 µM) it was 99% (active). The growth inhibition in experiment [5] (setting [7]) was 2%; in experiment [5] (setting [8]) it was 98% (active); in experiment [5] (at 50.0 µM), 98.9% (active); in experiment [6] (setting [7]) it was 34%; in experiment [6] (setting [8]), 99% (active); in experiment [6] (at 50.0 µM), 98.8% (active).

Turning to `O=C(Nc1ccc(S(=O)(=O)NC2CCCCC2)cc1)OC1CCCCCCC1`, the growth inhibition in experiment [1] (setting [7]) is 69%; in experiment [1] (setting [8]) it was 74% (active); in experiment [1] (at 50.0 µM), 72% (active); in experiment [2] (setting [7]), 99% (active); in experiment [2] (setting [8]) it was 81% (active); in experiment [2] (at 50.0 µM), 53.2%. For the same compound, the growth inhibition in experiment [3] (setting [7]) is 72% (active); in experiment [3] (setting [8]) it was 40%; in experiment [3] (at 50.0 µM), 77.6% (active); in experiment [4] (setting [7]) it was 12%; in experiment [4] (setting [8]) it was 75% (active); in experiment [4] (at 50.0 µM), 75% (active). The growth inhibition in experiment [5] (setting [7]) was 92% (active); in experiment [5] (setting [8]) it was 79% (active); in experiment [5] (at 50.0 µM), 67%; in experiment [6] (setting [7]) it was 90% (active); in experiment [6] (setting [8]), 58%; in experiment [6] (at 50.0 µM) it was 76.7% (active).

For `c1ccc2c(c1)CCCc1cc3ccccc3nc1-2`, the growth inhibition is 27% in experiment [1] (setting [7]); 96% (active) in experiment [1] (setting [8]); 84.8% (active) in experiment [1] (at 50.0 µM); -30% in experiment [2] (setting [7]); 98% (active) in experiment [2] (setting [8]); 92.8% (active) in experiment [2] (at 50.0 µM). Moreover, the growth inhibition was -1% in experiment [3] (setting [7]); 96% (active) in experiment [3] (setting [8]); 93% (active) in experiment [3] (at 50.0 µM); -12% in experiment [4] (setting [7]); 96% (active) in experiment [4] (setting [8]); 92% (active) in experiment [4] (at 50.0 µM). In addition, the growth inhibition was 18% in experiment [5] (setting [7]); 97% (active) in experiment [5] (setting [8]); 91.9% (active) in experiment [5] (at 50.0 µM); -36% in experiment [6] (setting [7]); 96% (active) in experiment [6] (setting [8]); 89.7% (active) in experiment [6] (at 50.0 µM).

Consider `CSC1=Nc2ccccc2SC(c2ccccc2)C1c1ccccc1` (stereo not given), for which the growth inhibition in experiment [1] (setting [7]) is 4%; in experiment [1] (setting [8]), 14%; in experiment [1] (at 50.0 µM) it was 20.1%; in experiment [2] (setting [7]), 0%; in experiment [2] (setting [8]) it was 15%; in experiment [2] (at 50.0 µM) it was 29.3%. The growth inhibition is 6% in experiment [3] (setting [7]); 17% in experiment [3] (setting [8]); 67% in experiment [3] (at 50.0 µM); -3% in experiment [4] (setting [7]); -9% in experiment [4] (setting [8]); 84.7% (active) in experiment [4] (at 50.0 µM). Also, the growth inhibition in experiment [5] (setting [7]) is 5%; in experiment [5] (setting [8]), 7%; in experiment [5] (at 50.0 µM), 53.3%; in experiment [6] (setting [7]), 3%; in experiment [6] (setting [8]), 8%; in experiment [6] (at 50.0 µM) it was 63.9%.

Take `CCCC(=O)Nc1cc([N+](=O)[O-])ccc1O`: the growth inhibition in experiment [1] (setting [7]) is -129%; in experiment [1] (setting [8]), 97% (active); in experiment [1] (at 50.0 µM), 99.3% (active); in experiment [2] (setting [7]), -38%; in experiment [2] (setting [8]) it was 98% (active); in experiment [2] (at 50.0 µM), 90% (active). Moreover, the growth inhibition in experiment [3] (setting [7]) is -51%; in experiment [3] (setting [8]), 88% (active); in experiment [3] (at 50.0 µM), 63.2%; in experiment [4] (setting [7]), -57%; in experiment [4] (setting [8]), 84% (active); in experiment [4] (at 50.0 µM) it was 96.7% (active). Moreover, the growth inhibition is -57% in experiment [5] (setting [7]); 97% (active) in experiment [5] (setting [8]); 95.2% (active) in experiment [5] (at 50.0 µM); -127% in experiment [6] (setting [7]); 93% (active) in experiment [6] (setting [8]); 98% (active) in experiment [6] (at 50.0 µM).

On to `CC1(C)/C=C/C2=Nc3cc(Br)c(Br)c(Br)c3C23CC(=O)N3/C=C(\Cl)c2nc(Br)[nH]c21` (stereo not given), for which the growth inhibition is 22% in experiment [1] (setting [7]); 97% (active) in experiment [1] (setting [8]); 92% (active) in experiment [1] (at 50.0 µM); 15% in experiment [2] (setting [7]); 96% (active) in experiment [2] (setting [8]); 93.8% (active) in experiment [2] (at 50.0 µM). In addition, the growth inhibition in experiment [3] (setting [7]) was 32%; in experiment [3] (setting [8]), 98% (active); in experiment [3] (at 50.0 µM), 93.8% (active); in experiment [4] (setting [7]), 29%; in experiment [4] (setting [8]), 98% (active); in experiment [4] (at 50.0 µM) it was 91.7% (active). Besides, the growth inhibition is 12% in experiment [5] (setting [7]); 98% (active) in experiment [5] (setting [8]); 93% (active) in experiment [5] (at 50.0 µM); -11% in experiment [6] (setting [7]); 98% (active) in experiment [6] (setting [8]); 92.5% (active) in experiment [6] (at 50.0 µM).

`Cc1ccc(Nc2nc3nc[nH]c3c(=O)[nH]2)cc1CO`: the growth inhibition in experiment [1] (setting [7]) is 2%; in experiment [1] (setting [8]), 13%; in experiment [1] (at 50.0 µM), -4.35%; in experiment [2] (setting [7]), 10%; in experiment [2] (setting [8]) it was 2%; in experiment [2] (at 50.0 µM), -12.4%. For the same compound, the growth inhibition in experiment [3] (setting [7]) is -12%; in experiment [3] (setting [8]) it was 14%; in experiment [3] (at 50.0 µM), -0.6%; in experiment [4] (setting [7]) it was -2%; in experiment [4] (setting [8]) it was -4%; in experiment [4] (at 50.0 µM) it was 0%. Further, the growth inhibition in experiment [5] (setting [7]) was 2%; in experiment [5] (setting [8]), -4%; in experiment [5] (at 50.0 µM), -8.75%; in experiment [6] (setting [7]) it was 15%; in experiment [6] (setting [8]), 7%; in experiment [6] (at 50.0 µM), 4.8%.
